Screening data from PubChem BioAssay.
CYP2C19 act: activators of human cytochrome P450 2C19. P33261. recombinant CYP2C19, luciferin-H EGE luminescence; hits give high values; 0 = fully inhibited enzyme, 1 = untreated enzyme. activation factor at 5 µM. 96,000 tested, under 10 active. AID 1025;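 active means activation factor of at least 2 at 5 µM in the primary screen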;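 further: 0 = wells with 2.5 mM tranylcypromine and 1 = vehicle-only wells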
PLK1 PBD inh: Plk1 (human) PBD binding inhibition | P53350 | Plk1 PBD phosphopeptide binding, fluorescence polarization | inhibition, %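 (tested at about 20 µM)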 | actives 0.13% (n = 97,000); in the data active means inhibition above about 34%, passing the limit was not always enough
CYP2C9 activ: increases human cytochrome P450 2C9 activity; recombinant CYP2C9, luciferin-H conversion, luminescence; hits give high values; factor 1 = untreated enzyme, 0 = blocked; activation factor at 5 µM; actives 1.4% (n = 96,000);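 active means activation factor of 2 or more for CYP2C9 at a 5 µM dose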;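 further: 0 = sulfaphenazole-blocked wells and 1 = vehicle-only wells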
CYP2C19 inh: human CYP2C19 inhibition; CYP2C19 Supersomes, luciferin-H EGE luminescence, 30 min; inhibition, % at 5 µM; actives 21% (n = 96,000);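 active means CYP2C19 inhibition above a set limit at 5 µM in the primary screen, cut at about 50% in these data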;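 further: plate controls were negative control wells for no effect and 2.5 mM tranylcypromine positive control for full effect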
CYP2C9 inh: human CYP2C9 inhibition. P11712. CYP2C9 Supersomes, luciferin-H conversion, luminescence. inhibition, % at 5 µM. actives 20% (n = 96,000). AID 777;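 active means blocking of liver enzyme CYP2C9 beyond about 50% at 5 µM, limit read from the data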
PLK1 inh: blocks human PLK1 kinase activity; recombinant PLK1 kinase, TR-FRET peptide phosphorylation; inhibition, % at 10 µM; actives 0.53% (n = 97,000); AID 619;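 active means inhibition of 50% or more in the single-concentration screen; inactive means inhibition below 50%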;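 further: 0% = DMSO max control and 100% = H-89 dihydrochloride min control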
Starred values were filed as active, the others as inactive. Only some compounds are listed: those with a hit (about 28% of all), similar ones and a draw of the others.

`CC(=O)OC1(c2ccccc2)CCN(C)C(C)C1C` (stereo unspecified) gave PLK1 PBD inh -20.9 and PLK1 inh -7.6.
CCOC(=O)Cn1cc(C(=O)c2ccccc2F)c2ccccc21 was read as CYP2C19 act 0.3, PLK1 PBD inh 27.1, CYP2C9 activ 0.5, CYP2C19 inh 68.2*, CYP2C9 inh 48.4 and PLK1 inh -8.3.
For CCOP(=O)(OCC)C(c1ccccc1)N(C)C=O (stereo unspecified) the results were CYP2C19 act 1, PLK1 PBD inh -18.7, CYP2C9 activ 0.9, CYP2C19 inh 4.3, CYP2C9 inh 8.0 and PLK1 inh -16.1.
`CC(=O)OC1(c2ccc(C)cc2)CN2CCC1c1ccccc12` (stereo unspecified) gave CYP2C19 act 0, PLK1 PBD inh -23.3, CYP2C9 activ 1.3, CYP2C19 inh 98.6*, CYP2C9 inh -27.3 and PLK1 inh -18.7.
COc1ccc(CCNCc2ccc(F)cc2)cc1OC was read as CYP2C19 act 0.5, PLK1 PBD inh 23.9, CYP2C9 activ 1.2, CYP2C19 inh 52.2*, CYP2C9 inh -15.6 and PLK1 inh 2.1.
`CCCCn1c(O)c(C(C)=NC(C)c2ccccc2)c(=O)[nH]c1=O` (stereo unspecified) gave CYP2C19 act 0.5, PLK1 PBD inh -19.6, CYP2C9 activ 0.2, CYP2C19 inh 53.5*, CYP2C9 inh 77.3* and PLK1 inh -8.7.
C=CCN1C(=O)CSc2ccc(C(=O)N3CCC4(CC3)OCCO4)cc21 was read as CYP2C19 act 0.6, PLK1 PBD inh -12.3, CYP2C9 activ 1.2, CYP2C19 inh 42.9, CYP2C9 inh -23.8 and PLK1 inh -8.3.
Screening Cn1c(=O)cc(OCC(=O)N2CCN(C3CCCCC3)CC2)c2ccccc21 returned CYP2C19 act 0.9, PLK1 PBD inh -8.8, CYP2C9 activ 1.2, CYP2C19 inh 9.3, CYP2C9 inh -21.1 and PLK1 inh -11.8.
Cc1ccc2c(c1)C(c1ccccc1)NCC(=O)N2 (stereo unspecified) was read as CYP2C19 act 1.1, PLK1 PBD inh 6.8, CYP2C9 activ 1.1, CYP2C19 inh -5.5, CYP2C9 inh -5.9 and PLK1 inh 2.1.
For CCOC(=O)c1c(NC(=O)C(c2ccccc2)c2ccccc2)sc2c1C1CCN2CC1 the results were CYP2C19 act 0.8, PLK1 PBD inh -38.2, CYP2C9 activ 0.4, CYP2C19 inh 22.7, CYP2C9 inh 63.1* and PLK1 inh 3.2.
For O=C(c1ccccc1F)c1cn(CC(=O)N2CCCCC2)c2ccccc12 the results were CYP2C19 act 0.2, PLK1 PBD inh -2.9, CYP2C9 activ 0.7, CYP2C19 inh 80.3*, CYP2C9 inh 30.5 and PLK1 inh -6.4.
CCCCOCCCn1c(N)c(C(=O)OCCOC)c2nc3ccccc3nc21 was read as CYP2C19 act 0.6, PLK1 PBD inh -1.8, CYP2C9 activ 0.5, CYP2C19 inh 37.6, CYP2C9 inh 51.8* and PLK1 inh -4.5.
CCCCn1c(=O)c(C(=O)Nc2cnccn2)c(O)c2ccccc21 was read as CYP2C19 act 1, PLK1 PBD inh -29.1, CYP2C9 activ 0.9, CYP2C19 inh 4.5, CYP2C9 inh 5.0 and PLK1 inh -24.0.
`CC1=CC(=C2C(=O)NC(=S)NC2=O)C=C(C(F)(F)F)N1C` gave CYP2C19 act 1.1, PLK1 PBD inh -13.5, CYP2C9 activ 1, CYP2C19 inh -5.2, CYP2C9 inh -0.5 and PLK1 inh 1.6.
For COCc1c(CN)cnc(C)c1N the results were CYP2C19 act 1, PLK1 PBD inh 1.1, CYP2C9 activ 1, CYP2C19 inh -1.4, CYP2C9 inh -1.6 and PLK1 inh -5.5.
For CC(C)(C)c1nc(N2CCN(C(=O)c3ccco3)CC2)c2nnn(Cc3ccccc3Cl)c2n1 the results were CYP2C19 act 0.4, PLK1 PBD inh -21.2, CYP2C9 activ 0.1, CYP2C19 inh 62.1*, CYP2C9 inh 94.7* and PLK1 inh -13.4.
`COc1ccccc1N1CCN(Cc2ccccc2F)CC1` gave CYP2C19 act 0.7, CYP2C9 activ 0.8, CYP2C19 inh 30.5 and CYP2C9 inh 23.0.
`CCCCn1c(N)c(C(=O)OCC2CCCO2)c2nc3ccccc3nc21` (stereo unspecified) gave CYP2C19 act 0.3, PLK1 PBD inh -14.8, CYP2C9 activ 0.3, CYP2C19 inh 68.1*, CYP2C9 inh 73.7* and PLK1 inh -7.4.
